Test results as given in PubChem BioAssay (NCATS).
Records with an inconclusive call do not appear. Values without a mark were called inactive. Activity calls are given as the source filed them. Calls follow the shape of the full dose curve.

Target: Peroxisome proliferator-activated receptor delta (Homo sapiens) (UniProt Q03181)
Experiment: qHTS assay for small molecule agonists of peroxisome proliferator-activated receptor delta signaling (AID 588534);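 also: 0% = DMSO basal wells and 100% = positive control agonist at 10 µM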
Conditions: HEK293T PPARdelta-UAS-bla, beta-lactamase ratio, 18 h; series mostly up to 76.7 µM; activation: at the top concentration
Outline: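 Reporter cells were plated and held 5 hrs at 37 C before compounds were added. After 18 hrs at 37 C, CCF4 dye was loaded for 2 hrs at RT and fluorescence measured.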

Chain of Peroxisome proliferator-activated receptor delta (Homo sapiens) (Q03181 whole entry, looked up): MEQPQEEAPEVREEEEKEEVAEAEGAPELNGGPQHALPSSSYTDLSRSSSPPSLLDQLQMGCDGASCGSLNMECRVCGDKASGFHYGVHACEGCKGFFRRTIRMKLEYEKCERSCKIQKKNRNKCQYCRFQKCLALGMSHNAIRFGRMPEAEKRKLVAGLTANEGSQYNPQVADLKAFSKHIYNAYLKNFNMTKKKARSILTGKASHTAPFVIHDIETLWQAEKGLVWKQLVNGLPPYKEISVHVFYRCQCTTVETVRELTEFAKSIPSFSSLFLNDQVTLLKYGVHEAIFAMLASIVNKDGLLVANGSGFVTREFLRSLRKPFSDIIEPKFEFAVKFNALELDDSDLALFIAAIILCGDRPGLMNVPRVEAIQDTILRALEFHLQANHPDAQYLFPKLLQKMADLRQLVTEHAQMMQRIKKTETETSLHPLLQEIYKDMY

SMILES | activation [%] | outcome
Nc1cccc(O)c1 | 2.4 | –
CCCCCCCCCCCCCC(=O)OC | 3.31 | –
CCO | 11.9 | –
CC(C)S | -4.95 | –
Nc1cc([N+](=O)[O-])ccc1C(=O)O | – | inactive
CCCCCNCCCCC | – | inactive
BrC(Br)C(Br)Br | 10.2 | –
CC/C=C/C#N | 15.1 | –
Nc1ccccc1S(=O)(=O)O | 4.56 | –
NC(=O)CCCCC(N)=O | 7.26 | –
Cc1ccc([N+](=O)[O-])c(N)c1 | 10.7 | –
CCCCCCCCCCCCCO | -5.16 | –
Cc1ccc(C#N)cc1 | 6.75 | –
C=CC(=O)OCCOc1ccccc1 | 3.09 | –
OCCOCCOCCOCCO | 0.513 | –
O=C(/C=C/c1ccc(O)c(O)c1)OC1C[C@](O)(C(=O)O)C[C@@H](O)[C@H]1O (some centres undefined) | – | inactive
NC(=O)c1cccc([N+](=O)[O-])c1 | 5.16 | –
O=[N+]([O-])c1ccc2c(c1)Cc1ccccc1-2 | -2.87 | –
CCCCCCC=O | 3.7 | –
CCCCCCCCC | 10.7 | –

SMILES | activation [%] | outcome
CCCCCCCCCCCCCCC1CO1 (centres undefined) | – | inactive
CCOc1cccc(N)c1 | 16.1 | –
CCCCCCCCO | – | inactive
Cc1ccc2ncccc2c1 | 7.33 | –
O=C(O)c1ccccc1C(=O)O | 0.141 | –
CCCCCCCC[Si](OCC)(OCC)OCC | 0.992 | –
O=C(Cl)c1cccc(C(=O)Cl)c1 | 5.99 | –
CCCCC(CC)COC(=O)/C=C\C(=O)OCC(CC)CCCC (centres undefined) | 3.59 | –
C=CCCCCCCCCCC | 2.62 | –
CCC(Cl)CC(Cl)C(Cl)C(Cl)C(Cl)C(C)Cl (centres undefined) | 8.91 | –
C=CCCCC | 3.86 | –
ClC/C=C/CCl | 8.49 | –
CCCCCCCCN | 4.19 | –
O=C1OC(=O)c2cc([N+](=O)[O-])ccc21 | 3.63 | –
Oc1ccc(O)c2c(O)cccc12 | 4.35 | –
C[Si]1(C)O[Si](C)(C)O[Si](C)(C)O[Si](C)(C)O[Si](C)(C)O1 | 1.92 | –
Cc1cc(C(=O)O)ccc1[N+](=O)[O-] | -9.84 | –
CSC(=O)c1cccc2nnsc12 | 7.1 | –
c1ccc(Nc2ccccc2)cc1 | – | inactive
